# About 79,000 compounds went through this panel and 15% of them were active in at least one assay; those are over-represented in the sample as a whole. A number with no mark means an inactive call. Calls of active or inactive are those of the source. Rule as the data show it: active = growth inhibition above about 70%; inactive = the rest.
# Key:
# [1] = NCI Yeast Anticancer Drug Screen. Data for the rad50 strain (AID 155);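 also: 0% = growth of vehicle-only cultures of the same strain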; conditions: S. cerevisiae rad50 strain growth inhibition; at 50.0 µM; stronger effect = higher value
# In short: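 Inhibition values express reduced yeast growth in compound-treated cultures relative to vehicle-treated controls.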
# [2] = NCI Yeast Anticancer Drug Screen. Data for the mec2-1 strain (AID 157); conditions: S. cerevisiae mec2-1 strain, at 50.0 µM, stronger effect = higher value
# In short: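 Using mec2-1 yeast: add compound, measure growth, express inhibition versus vehicle-treated cultures.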
# [3] = NCI Yeast Anticancer Drug Screen. Data for the cln2 rad14 strain (AID 165);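 also: 0% = growth equal to vehicle treated cultures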; conditions: S. cerevisiae cln2 rad14 strain, at 50.0 µM, stronger effect = higher value
# In short: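 Yeast strain cln2 rad14, bearing defects in cell cycle control and DNA repair, serves as the test system; values reflect growth inhibition compared with vehicle.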
# [4] = NCI Yeast Anticancer Drug Screen. Data for the bub3 strain (AID 167); conditions: S. cerevisiae bub3 mutant strain, at 50.0 µM, stronger effect = higher value
# In short: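 Steps: expose the mutant yeast strain to compound; grow alongside vehicle-treated cultures; measure growth; express inhibition against the vehicle cultures.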
# [5] = NCI Yeast Anticancer Drug Screen. Data for the mlh1 rad18 strain (AID 175); conditions: S. cerevisiae mlh1 rad18 strain growth inhibition; at 50.0 µM; stronger effect = higher value
# In short: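 Steps: expose repair-defective yeast to compound; measure growth; express inhibition against vehicle-treated controls.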
Compound,growth inhibition [1] [%],growth inhibition [2] [%],growth inhibition [3] [%],growth inhibition [4],growth inhibition [5]
COc1ccccc1NC(=O)CC(C)=O,7,-5.9,-11.6,-15.8%,-8.5%
CN(C)S(=O)(=O)Cc1ccccc1,7.95,-6.65,-73.5,6.75%,-7.1%
CC(=O)OCC1OC(n2c(=S)n(-c3ccc([N+](=O)[O-])cc3)c(=O)c3ccccc32)C(OC(C)=O)C(OC(C)=O)C1OC(C)=O (stereo not given),-6.3,19.1,19,11.8%,9.1%
CC(C)([NH-])C[NH-].[Cl][Pt+2][Cl],-17.1,-18.8,-23.4,-3.8%,5.1%
CCN(CC)C(=O)c1ccccc1,7.75,8.6,-2.65,-24.6%,10.3%
O=C1C2Cc3ccccc3CN2C(=O)N1CCN1CCCC1 (stereo not given),-19.1,-33.7,4.3,-22.6%,8%
Cc1cc(Cl)c(=O)n(-c2ccccc2)n1,3.65,-9.7,-27.8,4.75%,-16.1%
O=C(NC(COC(=O)c1ccccc1)COC(=O)c1ccccc1)c1ccccc1,29.5,7.85,12.8,-1.1%,9.95%
O=C(OCCO)c1ccc(O)c(O)c1,14.6,-4.65,-25.8,-6.1%,7.55%
N#Cc1nc(CCCCCN2C(=O)c3ccccc3C2=O)oc1N,-8.9,9.2,-4.1,-28.6%,-68.8%
COc1ccc(C(=O)C[C@H]2CCC[C@@H](CC(=O)c3ccc(OC)cc3)N2C)cc1,14.4,5.05,12,0.25%,8.1%
Cc1nc(-n2nc(-c3ccccc3)cc2-c2ccccc2)sc1C(/C=C/c1ccc([N+](=O)[O-])cc1)=N/NC(N)=S,18.6,7.15,-18.3,44.4%,33.7%
COc1ccc(OC)c(C(=O)C=C(C(F)(F)F)C(F)(F)F)c1,-7.65,-0.95,-41.6,-9.3%,58.9%
O=C(NNc1ccccc1)c1ccc(Cl)cc1Cl,3.5,-9.4,-0.05,50.4%,34.9%
O=P(O)(O)Oc1ccc(NCCO)cc1,-9.5,-5,17.4,7.55%,-13.9%
CCCCCCCCCCCCCCCCCCc1c(C)cc(C)cc1C,3.7,23.2,33.3,3.55%,4.3%
COC(=O)c1cc2c(cc1CC(Cc1ccc3c(c1)CCCC3)C(=O)OC)CCCC2 (stereo not given),-2.1,1.35,2.35,-2.25%,-5.15%

Compound,growth inhibition [1] [%],growth inhibition [2] [%],growth inhibition [3] [%],growth inhibition [4],growth inhibition [5]
Clc1cccc(-c2nc3cccc4c3n2Cc2ncccc2-4)c1,-47.8,-37,-9.4,0.65%,-44.4%
CCN(CC)P1(=O)C=C(C)C2C1C1C=C(C)C2P1(=O)N(CC)CC (stereo not given),3.5,-2.45,-5.25,-34.8%,-13.2%
OC1CCC2=C(C1)C1CCC2C1 (stereo not given),9.05,-10.7,-18.4,-12%,15.8%
Nc1cc([N+](=O)[O-])cc(S(=O)(=O)O)c1O,-5.15,-2.95,-65.8,7.45%,-26%
Cn1c(=O)c2c(nc(Cc3ccccc3)n2CC(=O)O)n(C)c1=O,0.3,-18.1,-6.95,-32.1%,-18.9%
CC1(C)C2CC3OC3(C)C1C2 (stereo not given),21.3,-7,-55.9,-19.9%,-10.8%
c1ccc(C[P+]2(c3ccccc3)c3ccccc3-c3ccccc32)cc1,-25.9,-8,4.15,-6.6%,-38.2%
CC12CCC(=O)N1[C@@H](c1ccccc1)[C@@H](c1ccccc1)O2 (stereo not given in full),25.6,-12.6,15.4,3.65%,5.9%
CSc1nc(SC)c(Cl)c(C(Cl)Cl)n1,32.2,59.2,7.3,74.8% (active),75% (active)
Cc1ccccc1-n1c(=O)sc2c(=O)n(-c3ccccc3)c(=S)[nH]c21,-11.2,-23.4,6.2,0.6%,-18.9%
CCC1C(OC)=CC(CC)(CO)C=C1OC (stereo not given),4.35,-3.45,14.2,6.8%,-6.3%
O/N=C/C(=Nc1cccc2ccccc12)NO,-11.1,-12.8,-10.3,-5.7%,13.9%
Cc1ccccc1C(=O)NCc1ccccc1,13.6,-6.7,-27.5,11.3%,4.25%
NC(=O)C1C2C=CC(O2)C1C(=O)O (stereo not given),-26.6,-12.9,-23.6,-1.9%,5.4%
CCCCn1c(-c2ccccc2)cs/c1=N\NC(=O)Cn1c(C)nc2ccccc21,-30.8,-8.3,18.9,-3.25%,-16.8%
Cc1ccc(N=C(N)NC#N)cc1,-11.9,-46,16.6,-34%,-7.75%
